PubChem BioAssay (NCI)
About 83,000 compounds went through this panel and 20% of them were active in at least one assay; those are over-represented in the sample as a whole.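 Percent growth is the endpoint: 0 to 100 indicates growth inhibition (40 means 60% inhibition), 0 means no net growth, and negative values indicate cell death.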 A number with no mark means an inactive call. Calls of active or inactive are those of the source. The calls were made as follows: active = growth percent below 10; inactive = the rest.

system: SF-539 CNS; experiment: NCI-60 one-dose screen, 48 h (100 = growth as untreated, 0 = no growth, -100 = all killed); conditions: 10 µM unless noted

`O=[N+]([O-])c1ccc(-c2nc(N3CCOCC3)c3c4c(sc3n2)CCCC4)cc1` and `O=C(Cn1c2c(c3ccccc31)CCCC2)Nc1ccc(-c2nc3ccccc3s2)cc1` are the same in growth: 102% for the first, 102% for the second.

First: COc1cc(N2C(=O)[C@H](O)C2c2ccc(SC)cc2)cc(OC)c1OC (stereo partly specified)
Second: Cc1ccccc1/C=C1\CN(C(=O)OC(C)(C)C)C/C(=C\c2ccccc2C)C1=O
The growth of the first is lower: 16.3% for the first, 31.2% for the second.

Compared with `Cc1nnc(NC(=O)c2nc(S(=O)(=O)Cc3ccc(F)cc3)ncc2Cl)s1`, `O=C(Nn1c2c(sc1=NCc1ccccc1)C(=O)c1ccccc1C2=O)c1cc2ccc1CCc1ccc(cc1)CC2` is higher in growth: 83.8% for the first, 87.5% for the second.

Compared with `C[C@]12C=CC(=O)C=C1CCC1C2[C@@H](O)C[C@@]2(C)C1CC[C@]2(O)C(=O)COC(=O)CCC(=O)O` (stereo partly specified), `Cn1cccc1C(=O)C1C(c2cccc([N+](=O)[O-])c2)C2C3CCCCC3CN2C12C(=O)Nc1ccc(Cl)cc12` (stereo unspecified) is lower in growth: 96.8% for the first, 77.2% for the second.

For `C#Cc1ccc(NC(=O)c2ccc(/C=C/C(=O)c3nccn3C)cc2)cc1`, the growth was -96.7% (active).
For `Cc1cc(Cl)ccc1Nc1nc(C(F)(F)F)ccc1C(=O)N/N=C/c1ccc([N+](=O)[O-])cc1`, the growth was 3.77% (active).
`CC(C)c1ccc(COCc2cc(CN3CCCC3)c(O)c3ncccc23)cc1` was tested, and the growth was -22.1% (active).

system: UACC-257 melanoma; experiment: as above; conditions: 10 µM unless noted

First: COc1cc(C(=O)n2nc(N3CCN(C)CC3)c3cc(N)ccc32)cc(OC)c1OC
Second: COc1cc(N2C(=O)[C@H](O)C2c2ccc(SC)cc2)cc(OC)c1OC (stereo partly specified)
The growth of the first is higher: 85.3% for the first, 42.1% for the second.

First: O=C1N[C@@H]2NC(=[N+]3CCOCC3)N[C@@H]2N1
Second: CC1=C(Nc2ccc(N3CCN(C)CC3)cc2)C(=O)c2cncnc2C1=O
The growth of the first is higher: 109% for the first, 65.6% for the second.

First: N#Cc1c(N)nnn1Cc1cc(=O)oc2c1ccc1ccccc12
Second: Cc1c(-c2nc3ccc(F)cc3c(=O)[nH]2)c2ccccc2n1C
The growth of the first is higher: 97.7% for the first, 55% for the second.

Going from `COc1cc(OC)cc(C2=C3CC[C@@H]4[C@H](CC[C@]5(C)C(=O)CC[C@@H]45)C3=CC3C(O)c4cccnc4N4C(=O)COC234)c1` (stereo partly specified) to `COc1ccc(C(=O)C2C(c3ccc(OC)cc3)CN(C)C23C(=O)Nc2ccccc23)cc1` (stereo unspecified), the growth falls from 98.1% to 97.5%.

First: C=C(C)[C@@H]1CC[C@]2(C(=O)N3CCN(C)CC3)CC[C@]3(C)[C@H](CC[C@@H]4[C@@]5(C)CC(=C/c6ccncc6)/C(=N/O)C(C)(C)[C@@H]5CC[C@]43C)[C@@H]12
Second: CCCCN[C@H]1CC[C@@]2(C)[C@@H](CC[C@@]3(C)[C@H]2[C@H](O)C[C@H]2/C(=C(\CCC=C(C)C)C(=O)OC)[C@@H](OC(C)=O)C[C@@]23C)[C@@H]1C
The growth of the first is lower: 85.8% for the first, 98.1% for the second.

First: CN1CCN(Cc2ccc3c(NNC(=O)c4ccccc4)nc4cc(F)ccc4n23)CC1
Second: Cc1nc2sc(C(=O)Nc3ccccc3)c(N)c2cc1C(=O)c1ccccc1
The growth of the first is lower: 11.8% for the first, 49.8% for the second.

Going from `CCOC(=O)c1c2c(n3ccc(C)cc13)C(=O)c1ccccc1C2=O` to `O=C(Nn1c2c(sc1=NCc1ccccc1)C(=O)c1ccccc1C2=O)c1cc2ccc1CCc1ccc(cc1)CC2`, the growth falls from 78.2% to 52.6%.

Going from `CCCC(=O)NC(c1ccc2c(c1)OCO2)c1ccc2cccnc2c1O` (stereo unspecified) to `O=C(Cn1c2c(c3ccccc31)CCCC2)Nc1ccc(-c2nc3ccccc3s2)cc1`, the growth rises from 19.1% to 106%.

Compared with `CO[C@]12C=C/C(=C(/C(=O)OCc3cccnc3)C(=O)CCCCCCCC[C@@]3(OC)C=C/C(=C(/C(=O)OCc4cccnc4)C(=O)CCCCCCCC1)O3)O2`, `O=[N+]([O-])c1ccc(-c2nc(N3CCOCC3)c3c4c(sc3n2)CCCC4)cc1` is higher in growth: 33.6% for the first, 92.7% for the second.

Compared with `Brc1c2c(c(Br)c3ccccc13)CCCC2`, `Cc1ccccc1/C=C1\CN(C(=O)OC(C)(C)C)C/C(=C\c2ccccc2C)C1=O` is lower in growth: 89.8% for the first, 74.3% for the second.

Compared with `CCCCCCC1(C)NCCO1` (stereo unspecified), `CC(C)N1CN2C(=S)NC3C2N(C1)C(=S)N3C` (stereo unspecified) is lower in growth: 99% for the first, 95% for the second.

Compared with `CC(=O)OCc1nc(C#N)c(N(C)C)o1`, `CN[C@]12CC3(C=CC(=O)C=C3)O[C@@]1(Cc1ccc(OC)cc1)N(C)C(=O)N2` is lower in growth: 92.8% for the first, 41% for the second.

Going from `O=C1/C(=C\c2cn(-c3ccccc3)nc2-c2ccc(-c3cccs3)cc2)CCc2ccccc21` to `Cc1ccc(-c2nn(-c3ccccc3)cc2C=C2C(=O)ON=C2C(C)C)cc1`, the growth rises from 83.3% to 96.4%.

Going from `CC/C(=C(/c1ccc(Cl)cc1)c1ccc(OCCN2CCCC2)cc1)c1ccc(OC)cc1` to `Cn1cccc1C(=O)C1C(c2cccc([N+](=O)[O-])c2)C2C3CCCCC3CN2C12C(=O)Nc1ccc(Cl)cc12` (stereo unspecified), the growth falls from 74.8% to 70.7%.

First: Cc1nnc(NC(=O)c2nc(S(=O)(=O)Cc3ccc(F)cc3)ncc2Cl)s1
Second: C[C@]12C=CC(=O)C=C1CCC1C2[C@@H](O)C[C@@]2(C)C1CC[C@]2(O)C(=O)COC(=O)CCC(=O)O (stereo partly specified)
The growth of the first is lower: 40.6% for the first, 99.3% for the second.

With `COC(=O)c1ccc2c(c1)C(=O)c1c-2n(CCCN)c(=O)c2cc([N+](=O)[O-])ccc12` the growth was -96.1% (active).
For `C#CCOc1cccc(Nc2ncnc3ccc(NC(=O)CCl)cc23)c1`, the growth was -67.1% (active).
In the case of `CCN(CC)CCNC(=O)c1cn2ncnc(Oc3ccc(NC(=O)Nc4ccc(Cl)c(C(F)(F)F)c4)c(F)c3)c2c1C`, the growth is reported as -57.4% (active).
With `C=C(CNCCc1ccc(O)cc1)[C@@H]1CC[C@]2(CO)CC[C@]3(C)[C@H](CC[C@@H]4[C@@]5(C)CCC(NCCO)C(C)(C)[C@@H]5CC[C@]43C)[C@@H]12` (stereo partly specified) the growth was -77.9% (active).
In the case of `COC1=CC(c2ccc[nH]2)=N/C1=C\c1[nH]c(C)c(C(=O)OCc2ccccc2)c1C`, the growth is reported as -57.5% (active).
`COc1ccc(C/C(C)=C(/c2ccc(OCCN3CCCCC3)cc2)c2ccc(OC(=O)NCc3ccccc3)cc2)cc1` was tested, and the growth was -83.2% (active).
`C#Cc1ccc(NC(=O)c2ccc(/C=C/C(=O)c3nccn3C)cc2)cc1` was tested, and the growth was -19.6% (active).
With `Cc1cc(Cl)ccc1Nc1nc(C(F)(F)F)ccc1C(=O)N/N=C/c1ccc([N+](=O)[O-])cc1` the growth was -13.1% (active).
`CC(C)c1ccc(COCc2cc(CN3CCCC3)c(O)c3ncccc23)cc1` was tested, and the growth was -12.8% (active).

`Cc1cc2c([nH]1)CSc1cc(S(=O)(=O)c3ccccc3)c(=O)[nH]c1-2` showed a growth of 62.2% [100 µM].
